According to ChEMBL document CHEMBL1157539, “Thousands of chemical starting points for antimalarial lead identification” (Nature, 2010):

test system: Plasmodium falciparum; assay: GSK_TCMDC: Inhibition of Plasmodium falciparum Dd2 in whole red blood cells, using parasite LDH activity as an index of growth. Test compounds present at 2uM; type: functional

Q: Which Inhibition does the source give for `Cc1c(CNCCCNc2nc3cscc3[nH]2)sc(C(F)F)c1Br.Cl` here?
A: 11%

Q: `CC(=O)Nc1cccc(C(=O)Nc2ccc(-c3cccc(-c4nc5cccc(C)c5[nH]4)c3)cc2)c1` was tested. Which Inhibition did it give?
A: 50%

Q: For `Cl.c1cc2[nH]c(CCCCc3nc4cc(C5=N[C@H]6CCCC[C@H]6N5)ccc4[nH]3)nc2cc1C1=N[C@H]2CCCC[C@H]2N1`, which Inhibition is on record?
A: 88%

Q: `O=C(NCC1CCC(C(=O)NC2CCCc3ccccc32)CC1)c1ccc(O)c(-c2ccc(Cl)c(Cl)c2)c1` (stereo not drawn) was tested. Which Inhibition did it give?
A: 86%

Q: Which Inhibition does the source give for `CC(=O)c1ccc(NC(=O)Nc2ccc3nccc(N4CCN(C)CC4)c3c2)cc1` here?
A: 93%

Q: With `Cc1cc(-c2ccc(S(=O)(=O)Nc3cc4c(cc3OC(C)C)CCN(C)CC4)cc2)ccc1Cl.Cl` as the compound, how does the Inhibition read?
A: 19%

Q: `CN(c1ccc(NC(=O)Nc2cc(C(C)(C)C)on2)cc1)c1ccnc(NCCN2CCOCC2)n1.O=C(O)C(F)(F)F` was tested. Which Inhibition did it give?
A: 18%

Q: For `CS(=O)(=O)NCCCNCc1ccc(-c2ccc(-c3nc4cc(F)ccc4[nH]3)s2)cc1.O=C(O)C(F)(F)F`, which Inhibition is on record?
A: 30%

Q: Which Inhibition does the source give for `CCn1c(-c2nc(-c3ccc4c(c3)OCO4)cnc2N)nc2cnccc21` here?
A: 98%

Q: How did the Inhibition turn out when `CC(=O)c1ccc2c(c1)C(NC(=O)c1cccc(Cl)c1Cl)C(CO)C(C)(C)O2` (stereo not drawn) was run?
A: 44%

Q: Which Inhibition does the source give for `Cc1ccc(C)c(NC(=O)Nc2ccc(C)c(-c3ccc(C(=O)Nc4ccncc4)cc3)c2)c1` here?
A: 59%

Q: `Cc1cc(N[C@@H](Cc2ccccc2)C(=O)NC2CCCC2)nc(NCCOc2ccccc2)n1.O=C(O)C(F)(F)F` was tested. Which Inhibition did it give?
A: 48%

Q: Which Inhibition does the source give for `CCCOc1ccccc1-c1nc2[nH]c3c(c2c(=O)[nH]1)CCN(C)C3` here?
A: 70%

Q: How did the Inhibition turn out when `CCNc1cc(C(=O)N[C@@H](Cc2ccccc2)[C@H](O)CNC2CCC(C(C)(C)C)CC2)cc(N2CCCC2=O)c1` (stereo partly drawn) was run?
A: 98%

Q: For `CN1CCc2ccc(NC(=O)Nc3ccc(-c4ccccc4)cc3)cc2C1`, which Inhibition is on record?
A: 45%

Q: `CN1CCN(Cc2cccc(-c3ccc4c(Nc5ccc(Oc6cccnc6)cc5)ccnc4c3)c2)CC1` was tested. Which Inhibition did it give?
A: 100%

Q: For `Cl.N=c1c2c(n(Cc3cccc(Cl)c3)c3c1CCC3)CCCC2`, which Inhibition is on record?
A: 86%

Q: With `N#Cc1cncc(-c2nc3c(N4CCCC(N)C4)cccc3n2CCNCc2ccccc2)c1.O=C(O)C(F)(F)F` (stereo not drawn) as the compound, how does the Inhibition read?
A: 1%

Q: With `CC(=O)c1cccc2cc(C(=O)NC3CCC(CCN4CCc5ccc(C#N)cc5C4)CC3)[nH]c12.Cl` (stereo not drawn) as the compound, how does the Inhibition read?
A: 17%

Q: For `COc1ccc(C2C(C(=O)Nc3ccc(C)cc3Br)c3ccccc3C(=O)N2C)cc1` (stereo not drawn), which Inhibition is on record?
A: 2%

Q: How did the Inhibition turn out when `COc1ccc(NC(=O)NC2CCN(CCCOc3cc(C)nc4ccccc34)CC2)cc1OC` was run?
A: 9%

Q: Which Inhibition does the source give for `Cl.Nc1ncnc2occ(-c3ccc(NC(=O)Nc4cc(C(F)(F)F)ccc4F)cc3)c12` [GW770249A] here?
A: 99%

Q: How did the Inhibition turn out when `CC(C)=CC1C(C(=O)n2c(=N)[nH]c3ccccc32)C1(C)C` (stereo not drawn) was run?
A: 3%

Q: For `Cl.N#Cc1ccc2c(c1)CN(CCC1CCC(NC(=O)c3cc4cc(OC(F)(F)F)ccc4[nH]3)CC1)CC2` (stereo not drawn), which Inhibition is on record?
A: 19%

Q: For `CCC[C@@H]([C@@H](CC1CCC(C)CC1)C(=O)N[C@@H](CCCCNC(=O)c1ccccn1)C(=O)Nc1nccs1)N(O)C=O` (stereo partly drawn), which Inhibition is on record?
A: 79%

Q: With `O=C(/C=C/c1ccc(C(F)(F)F)cc1)NCCCCCN1CCN(C(=O)Nc2ccc(F)c(Cl)c2)CC1` as the compound, how does the Inhibition read?
A: 0%

Q: With `CS(=O)(=O)O.O=[N+]([O-])c1ccc(CNCCCCCCNCc2ccc([N+](=O)[O-])c3ccccc23)c2ccccc12` as the compound, how does the Inhibition read?
A: 98%

Q: For `O=C(Nc1cccc(OCc2ccccc2)c1)c1ccc(CN2CCC(Cc3ccccc3)CC2)cc1`, which Inhibition is on record?
A: 27%

Q: For `Cc1ccc(S(=O)(=O)NC2CCN(CCNC(=O)Nc3cc(C)nc4ccccc34)C2)cc1` (stereo not drawn), which Inhibition is on record?
A: 42%

Q: `Clc1cc2c(Nc3ccc(Oc4ccccc4)cc3)ccnc2cc1-c1ccc(CNCCN2CCOCC2)o1` was tested. Which Inhibition did it give?
A: 89%

Q: With `CCOC(=O)c1ccc(Nc2cc(Nc3ccc(C(=O)OCC)cc3)nc(C)n2)cc1` as the compound, how does the Inhibition read?
A: 33%

Q: How did the Inhibition turn out when `CCCCCN1CCCC(NS(=O)(=O)c2cccc(C(=O)Nc3cccc(C(F)(F)F)c3)c2)C1.O=C(O)C(F)(F)F` (stereo not drawn) was run?
A: 5%

Q: `N#Cc1cccc(NC(=O)NC2CCN(CCCCCNC(=O)C3CC3c3ccc(Cl)c(Cl)c3)CC2)c1` (stereo not drawn) was tested. Which Inhibition did it give?
A: 0%

test system: HepG2; assay: GSK_TCMDC: Percent inhibition of human HepG2 cell line. Test compounds present at 10uM.; type: functional

Q: Which Inhibition does the source give for `CCCCNS(=O)(=O)c1ccc(NC(=O)c2cc([N+](=O)[O-])ccc2Cl)cc1` here?
A: 12%

Q: Which Inhibition does the source give for `Cc1ccc(Sc2ccc(NC(=O)CN3CCN(C(=O)c4ccco4)CC3)cc2)cc1C` here?
A: 14%

Q: Which Inhibition does the source give for `O=C(NCC1CCN(Cc2cccc(C(F)(F)F)c2)C1)c1cc(-c2cccc(F)c2)cs1.O=C(O)C(F)(F)F` (stereo not drawn) here?
A: 19%

Q: `COc1ccc(NC(=O)/C=C/c2ccccc2Cl)cc1OCCN1CCC(N2CCCC2)CC1.O=C(O)C(=O)O` was tested. Which Inhibition did it give?
A: 22%

Q: Which Inhibition does the source give for `O=C(Nc1ccc(Cl)cc1)c1ccc(CN2CCCN(Cc3cccc(Cl)c3)CC2)cc1.O=C(O)C(F)(F)F` here?
A: 53%

Q: `O=C(Nc1ccc(C(F)(F)F)cc1)N[C@H]1CCN(CCCCCNC(=O)C2CC2c2ccc(Cl)c(Cl)c2)C1` (stereo partly drawn) was tested. Which Inhibition did it give?
A: 41%

Q: Which Inhibition does the source give for `O=C(Nc1cccc(OC2CCN(Cc3ccc(F)cc3)CC2)c1)c1ccc(C(F)(F)F)cc1.O=C(O)C(F)(F)F` here?
A: 28%

Q: With `Cc1c(CNCCCNc2nc3cscc3[nH]2)sc(C(F)F)c1Br.Cl` as the compound, how does the Inhibition read?
A: 1%

Q: Which Inhibition does the source give for `CC(=O)Nc1cccc(C(=O)Nc2ccc(-c3cccc(-c4nc5cccc(C)c5[nH]4)c3)cc2)c1` here?
A: 86%

Q: How did the Inhibition turn out when `Cl.c1cc2[nH]c(CCCCc3nc4cc(C5=N[C@H]6CCCC[C@H]6N5)ccc4[nH]3)nc2cc1C1=N[C@H]2CCCC[C@H]2N1` was run?
A: 5%

Q: `O=C(NCC1CCC(C(=O)NC2CCCc3ccccc32)CC1)c1ccc(O)c(-c2ccc(Cl)c(Cl)c2)c1` (stereo not drawn) was tested. Which Inhibition did it give?
A: 0%

Q: `CC(=O)c1ccc(NC(=O)Nc2ccc3nccc(N4CCN(C)CC4)c3c2)cc1` was tested. Which Inhibition did it give?
A: 2%

Q: For `Cc1cc(-c2ccc(S(=O)(=O)Nc3cc4c(cc3OC(C)C)CCN(C)CC4)cc2)ccc1Cl.Cl`, which Inhibition is on record?
A: 33%

Q: How did the Inhibition turn out when `CN(c1ccc(NC(=O)Nc2cc(C(C)(C)C)on2)cc1)c1ccnc(NCCN2CCOCC2)n1.O=C(O)C(F)(F)F` was run?
A: 51%

Q: How did the Inhibition turn out when `CS(=O)(=O)NCCCNCc1ccc(-c2ccc(-c3nc4cc(F)ccc4[nH]3)s2)cc1.O=C(O)C(F)(F)F` was run?
A: 23%

Q: With `CCn1c(-c2nc(-c3ccc4c(c3)OCO4)cnc2N)nc2cnccc21` as the compound, how does the Inhibition read?
A: 94%

Q: `CC(=O)c1ccc2c(c1)C(NC(=O)c1cccc(Cl)c1Cl)C(CO)C(C)(C)O2` (stereo not drawn) was tested. Which Inhibition did it give?
A: 5%

Q: Which Inhibition does the source give for `Cc1ccc(C)c(NC(=O)Nc2ccc(C)c(-c3ccc(C(=O)Nc4ccncc4)cc3)c2)c1` here?
A: 46%

Q: With `Cc1cc(N[C@@H](Cc2ccccc2)C(=O)NC2CCCC2)nc(NCCOc2ccccc2)n1.O=C(O)C(F)(F)F` as the compound, how does the Inhibition read?
A: 40%

Q: How did the Inhibition turn out when `CCCOc1ccccc1-c1nc2[nH]c3c(c2c(=O)[nH]1)CCN(C)C3` was run?
A: 8%

Q: For `CCNc1cc(C(=O)N[C@@H](Cc2ccccc2)[C@H](O)CNC2CCC(C(C)(C)C)CC2)cc(N2CCCC2=O)c1` (stereo partly drawn), which Inhibition is on record?
A: 38%

Q: For `CN1CCc2ccc(NC(=O)Nc3ccc(-c4ccccc4)cc3)cc2C1`, which Inhibition is on record?
A: 24%

Q: How did the Inhibition turn out when `CN1CCN(Cc2cccc(-c3ccc4c(Nc5ccc(Oc6cccnc6)cc5)ccnc4c3)c2)CC1` was run?
A: 15%

Q: For `Cl.N=c1c2c(n(Cc3cccc(Cl)c3)c3c1CCC3)CCCC2`, which Inhibition is on record?
A: 0%

Q: Which Inhibition does the source give for `N#Cc1cncc(-c2nc3c(N4CCCC(N)C4)cccc3n2CCNCc2ccccc2)c1.O=C(O)C(F)(F)F` (stereo not drawn) here?
A: 8%

Q: How did the Inhibition turn out when `CC(=O)c1cccc2cc(C(=O)NC3CCC(CCN4CCc5ccc(C#N)cc5C4)CC3)[nH]c12.Cl` (stereo not drawn) was run?
A: 12%

Q: Which Inhibition does the source give for `COc1ccc(C2C(C(=O)Nc3ccc(C)cc3Br)c3ccccc3C(=O)N2C)cc1` (stereo not drawn) here?
A: 4%

Q: `COc1ccc(NC(=O)NC2CCN(CCCOc3cc(C)nc4ccccc34)CC2)cc1OC` was tested. Which Inhibition did it give?
A: 3%

Q: Which Inhibition does the source give for `Cl.Nc1ncnc2occ(-c3ccc(NC(=O)Nc4cc(C(F)(F)F)ccc4F)cc3)c12` [GW770249A] here?
A: 57%

Q: How did the Inhibition turn out when `CC(C)=CC1C(C(=O)n2c(=N)[nH]c3ccccc32)C1(C)C` (stereo not drawn) was run?
A: 16%

Q: With `Cl.N#Cc1ccc2c(c1)CN(CCC1CCC(NC(=O)c3cc4cc(OC(F)(F)F)ccc4[nH]3)CC1)CC2` (stereo not drawn) as the compound, how does the Inhibition read?
A: 4%

Q: `CCC[C@@H]([C@@H](CC1CCC(C)CC1)C(=O)N[C@@H](CCCCNC(=O)c1ccccn1)C(=O)Nc1nccs1)N(O)C=O` (stereo partly drawn) was tested. Which Inhibition did it give?
A: 25%

Q: `O=C(/C=C/c1ccc(C(F)(F)F)cc1)NCCCCCN1CCN(C(=O)Nc2ccc(F)c(Cl)c2)CC1` was tested. Which Inhibition did it give?
A: 35%

Q: `CS(=O)(=O)O.O=[N+]([O-])c1ccc(CNCCCCCCNCc2ccc([N+](=O)[O-])c3ccccc23)c2ccccc12` was tested. Which Inhibition did it give?
A: 88%

Q: Which Inhibition does the source give for `O=C(Nc1cccc(OCc2ccccc2)c1)c1ccc(CN2CCC(Cc3ccccc3)CC2)cc1` here?
A: 41%

Q: For `Cc1ccc(S(=O)(=O)NC2CCN(CCNC(=O)Nc3cc(C)nc4ccccc34)C2)cc1` (stereo not drawn), which Inhibition is on record?
A: 0%

Q: Which Inhibition does the source give for `Clc1cc2c(Nc3ccc(Oc4ccccc4)cc3)ccnc2cc1-c1ccc(CNCCN2CCOCC2)o1` here?
A: 0%

Q: How did the Inhibition turn out when `CCOC(=O)c1ccc(Nc2cc(Nc3ccc(C(=O)OCC)cc3)nc(C)n2)cc1` was run?
A: 4%

Q: For `CCCCCN1CCCC(NS(=O)(=O)c2cccc(C(=O)Nc3cccc(C(F)(F)F)c3)c2)C1.O=C(O)C(F)(F)F` (stereo not drawn), which Inhibition is on record?
A: 22%

Q: `N#Cc1cccc(NC(=O)NC2CCN(CCCCCNC(=O)C3CC3c3ccc(Cl)c(Cl)c3)CC2)c1` (stereo not drawn) was tested. Which Inhibition did it give?
A: 36%
